# Most compounds without a hit are left out; they make up all but 1.4% or so of the library.
# GLD-1 RNA inh: GLD-1-TGE RNA interaction inhibition (C. elegans) | purified GLD-1 + fluorescein TGE RNA, fluorescence polarization | actives 0.44% (n = 320,000) | Q17339 | inhibition, % at 5.96 µM;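 active = percent inhibition above a per-plate cutoff, the plate mean of test compounds plus 3 SD, cut at about 30% in these data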;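 note: 0% = DMSO wells with GLD-1 and probe and 100% = wells lacking GLD-1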
# MCL1-BIM inh: disrupts human MCL1 binding to BIM-BH3 peptide | GST-MCL1 / FITC-Bim-BH3 fluorescence polarization | inhibition, % at 10.9 µM | actives 0.68% (n = 320,000);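 active = inhibition above the mean inhibition of all tested compounds plus 3 SD, set per campaign, cut at about 40% in these data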;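 note: 0% = DMSO wells and 100% = unlabeled Bim-BH3 peptide control; higher means more loss of mP so more displacement of Bim peptide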
# E coli Lon inh: E. coli protease La inhibition | P0A9M0 | inhibition, % at 7.94 µM | purified E. coli Lon protease, fluorescence polarization | actives 0.42% (n = 360,000); in the data active = inhibition above about 13%, passing the limit was not always enough;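 note: 0% = enzyme with probe and DMSO and 100% = no enzyme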
# EBV gp42 inh: inhibitors of Epstein-Barr virus glycoprotein 42 | Fluorescence polarization binding assay, mP read-out | actives 0.42% (n = 220,000) | AID 1085 | inhibition, % (tested at 21.74 µM) | Q1HVG2; in the data active = inhibition above about 50%
# BCLXL inh: Bcl-xL (human) inhibition. GST-Bcl-xL / FITC-Bim BH3 peptide fluorescence polarization. actives 0.7% (n = 320,000). inhibition, % at 10.9 µM. Q07817;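 active = inhibition above the mean of all tested compounds plus 3 SD, cutoff set per campaign, cut at about 30% in these data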;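 note: 0% = DMSO wells and 100% = unlabeled Bim-BH3 peptide competitor; inhibitors lower millipolarization by displacing the labeled peptide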
# MEX-5 binding: C. elegans MEX-5 TCR-2 RNA binding activity; AID 1832; activity score (negative = inhibition of binding), % at 10 µM; Q9XUB2; actives 0.38% (n = 300,000); MEX-5/FITC-TCR2 RNA binding, fluorescence polarization; hits give low values;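 active = inhibition past about -25% in most replicates, and total fluorescence under double the plate's negative control median, limit read from the data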;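 note: 0% = DMSO and -100% = 5 µM competing unlabeled TCR2 RNA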
# Target sequence (Q9XUB2 whole entry, looked up): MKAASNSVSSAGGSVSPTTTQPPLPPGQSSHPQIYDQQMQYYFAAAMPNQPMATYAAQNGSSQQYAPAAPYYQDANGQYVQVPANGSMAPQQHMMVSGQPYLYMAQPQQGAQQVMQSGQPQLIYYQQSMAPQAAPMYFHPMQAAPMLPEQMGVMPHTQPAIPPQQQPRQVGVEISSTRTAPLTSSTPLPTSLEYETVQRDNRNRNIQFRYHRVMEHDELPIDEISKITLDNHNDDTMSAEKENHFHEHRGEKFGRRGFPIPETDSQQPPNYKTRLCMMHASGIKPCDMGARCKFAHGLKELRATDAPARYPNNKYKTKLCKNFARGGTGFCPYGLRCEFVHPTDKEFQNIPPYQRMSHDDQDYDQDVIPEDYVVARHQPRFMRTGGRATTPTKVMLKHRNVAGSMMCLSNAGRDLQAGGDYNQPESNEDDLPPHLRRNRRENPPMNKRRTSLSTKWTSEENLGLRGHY
# GLD-1 TGE cf: GLD-1 TGE RNA interaction inhibition, confirmation | shares compounds with GLD-1 RNA inh | GLD-1/FL-TGE RNA fluorescence polarization, biochemical | inhibition, % at 5.96 µM | actives 10% (n = 550) | AID 2459;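 active = average inhibition across triplicates above the hit cutoff set in the primary screen, cut at about 32% in these data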;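 note: 0% = GLD-1 with RNA probe and DMSO and 100% = wells lacking GLD-1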
# * marks the source's active call; other numbers are inactive results; ? = inconclusive; . = no result shown.
SMILES,GLD-1 RNA inh,MCL1-BIM inh,E coli Lon inh,EBV gp42 inh,BCLXL inh,MEX-5 binding,GLD-1 TGE cf
Cc1cnc(C(=O)Nc2ccccc2-c2ccc(C)o2)cn1,42*,38,25,-6,36*,0,2
COC(=O)c1ccc(NC(=O)CSc2nnc(-c3ccccc3Br)n2-c2ccccc2)cc1,46*,-5,9,.,1,2,-5
COc1cccc(CCN2C(=O)CCC3=C2CCC3=O)c1,.,.,-6,.,.,.,.
C=CCn1c(SCC(=O)Nc2ccc(N3CCOCC3)cc2)nc2ccccc2c1=O,0,6,-2,.,1,0,.
COc1ccccc1N1CCN(CC(=O)Nc2ccccc2C(=O)NC(C)c2ccccc2)CC1 (stereo not given),3,-8,-9,.,-3,.,.
O=C(Nc1cccc(S(=O)(=O)NC2=NCCCCC2)c1)c1cc(-c2ccccc2)nc2ccccc12,5,8,-11,-2,7,2,.
CCC12OC(=N)C(C#N)(C1C)C(C#N)(C#N)C(c1ccccc1)O2 (stereo not given),33*,25,1,9,21,-10,-1
CCCCC1=CC2=C(c3ccco3)C(=O)C(C)(OC(=O)c3ccc(OC)cc3)C(=O)C2=CN1c1ccc(OC)cc1 (stereo not given),33*,32,6,-9,30*,-16,4
COc1ccc2c(c1)CC/C(=C\c1ccc(C)o1)C2=O,39*,48*,-28,-4,43*,-2,-12
Cn1c(=O)n(C)c2cc3[nH]cnc3cc21,5,6,-1,.,8,-3,.
Cc1c(O)ccc(-c2n[nH]c(C(=O)O)c2-c2nc3ccccc3s2)c1O,44*,14,1,-16,11,-58*,51*
CCOc1cc(/C=C2/NC(=O)N(Cc3ccccc3F)C2=O)ccc1O,-5,0,0,6,3,1,.
COc1ccc(C2C(C#N)=C(N)OC3=C2C(=O)CC(C)(C)C3)c([N+](=O)[O-])c1OC (stereo not given),3,6,-5,-6,7,-5,.
COc1ccccc1-c1cnn2c(NC3CCCC3)cc(C)nc12,66*,2,-3,.,-2,0,-2
CC(=O)Nc1nnc(SCc2ccc(F)cc2)s1,-1,0,-7,-3,6,3,.
Cc1cc2cc(CNC(=O)C3CCCC3)ccc2n1C,37*,27,6,-10,29,1,6
Cc1c(O)ccc2cc(S(=O)(=O)c3ccccc3)c(=O)oc12,34*,37,-7,.,37*,-24,49*
CCOC(=O)c1c(-c2ccccc2)oc2cc(CN(C)C)c(O)c(CN(C)C)c12,37*,49*,-12,.,35*,-2,7
O=C(CN1CCCCCCC1)Nc1cc(Cl)cc(Cl)c1,33*,3,12,-9,3,5,3
Cc1cc2ccccc2n1CCNC(=O)C1CC1,35*,23,9,.,22,-1,13
OCC[C@@H]1C[C@H](O)[C@@H](O)[C@@]2(OCCCc3cc(C(F)(F)F)ccc32)O1,.,.,-7,.,.,.,.
CCOC(=O)N1CCC(Nc2cc(C)nc3c(-c4ccccc4OC)c(C)nn23)CC1,3,6,-17,-1,2,-1,.
CCOC(=O)C1CCCN(S(=O)(=O)c2ccc(S(=O)(=O)N3CCCC3)cc2)C1 (stereo not given),38*,0,-7,.,-2,-1,-4
Cc1cccc(COC[C@H](Cc2ccccc2)N2CCN(C(=O)c3cc(Cl)cc(Cl)c3)CCC2=O)c1,.,.,5,.,.,.,.
CCOC(=O)CC[C@H](NC(=O)Cn1cnc(C(=O)Nc2ccc(C)c(C)c2)n1)C(=O)OCC,.,.,8,.,.,.,.
SMILES,GLD-1 RNA inh,MCL1-BIM inh,E coli Lon inh,EBV gp42 inh,BCLXL inh,MEX-5 binding,GLD-1 TGE cf
Cc1ccc(S(=O)(=O)N2CCN(Cc3ccccc3)CC2)s1,7,8,5,.,3,.,.
CCN1CCN(Cc2ccc(NC(=O)c3ccc(C)c(NC(=O)c4ccnnc4)c3)cc2C(F)(F)F)CC1,39*,-7,-6,-9,-1,0,2
CCN1/C(=C\C=C(C(C)=O)C(C)=O)Sc2ccccc21,-241,-182,-463,-289,-133,?,.
O=C(N/N=C/c1ccc[nH]1)c1ccc([N+](=O)[O-])cc1,57*,4,3,7,4,1,-3
O=C(c1ccc(S(=O)(=O)N2CCCCC2)cc1)N1CCN(CCN2C(=O)c3cccc4cccc(c34)C2=O)CC1,1,4,5,-8,4,-1,.
CS(=O)(=O)N(CCC(=O)O)Cc1ccccc1,37*,5,0,-9,5,1,-3
CC(=O)Oc1ccc(C(=O)[C@H]2[C@H]3C(=O)N(c4ccccc4)C(=O)[C@H]3[C@@H]3C=CC=NN32)cc1,31*,22,-3,-16,26,3,3
CC(=O)Nc1ccc(S(=O)(=O)NCc2ccc(C)cc2)cc1,-7,-4,5,2,-4,2,.
Cc1cc2cc(CNC(=O)c3ccc4c(c3)OCO4)ccc2n1C,44*,29,25*,-1,33*,0,6
CCc1n[nH]c(=S)n1/N=C/c1cc(Br)c(O)c(OC)c1,56*,-6,-16,-11,-5,-4,7
Nc1c(C(=O)OCC(=O)Nc2ccccc2Br)[nH]c(=O)[nH]c1=O,39*,.,2,.,.,.,9
O=C(O)c1cccc(N2C(=O)c3cccc(Oc4ccc(Cl)cc4)c3C2=O)c1,-10,-2,-8,-9,5,1,.
O=C(CC1C[C@H](C(=O)N2CCCCC2)[C@@]2(CCc3ccccc3)c3[nH]c4ccccc4c3CCN2C1=O)NCCCn1ccnc1 (stereo not given in full),1,.,5,.,.,.,.
Nc1ccc(-c2nc3ccc(N)cc3[nH]2)cc1,8,5,3,-9,3,-2,.
CC1=C(C(=O)N2CCOCC2)CC(CC(=O)NCCc2ccccn2)C(=O)N1Cc1ccccc1 (stereo not given),.,.,-2,.,.,.,.
CCOC(=O)[C@H]1[C@H]2COc3ccc(OC)cc3[C@@H]2N2C(=O)CN(Cc3ccc(Cl)cc3)C(=O)[C@@]12C,38*,8,-5,.,16,.,13
O=c1cc(-c2ccccc2)nc2n1Cc1ccccc1-2,4,1,-1,-11,2,2,.
